Source: PubChem BioAssay AID1376 (SRMLSC, 2008)
In all, about 220,000 compounds went through this assay and about 530 (0.24%) were called active. Cut-off read from the data, not from the text of the source: active = inhibition above about 13%; inconclusive = no clear call, values can overlap the other calls; inactive = below that. The entries come from a sample that favours actives as a whole. Entries with a potency or affinity are not part of this list.

target: Bifunctional protein GlmU (Mycobacterium tuberculosis (strain ATCC 25618 / H37Rv)) (UniProt P9WMN3); test: inhibition of mycobacterial GlmU enzyme – biochemical, glucosamine-1-phosphate acetyltransferase (AID 1376);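 note: 0% = complete reaction with vehicle and 100% = reaction without substrate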; conditions: M. tuberculosis GlmU acetyltransferase enzyme assay; stronger effect = higher value;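 tested at 30 µM in the primary screen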
Sequence (P9WMN3 whole entry, looked up): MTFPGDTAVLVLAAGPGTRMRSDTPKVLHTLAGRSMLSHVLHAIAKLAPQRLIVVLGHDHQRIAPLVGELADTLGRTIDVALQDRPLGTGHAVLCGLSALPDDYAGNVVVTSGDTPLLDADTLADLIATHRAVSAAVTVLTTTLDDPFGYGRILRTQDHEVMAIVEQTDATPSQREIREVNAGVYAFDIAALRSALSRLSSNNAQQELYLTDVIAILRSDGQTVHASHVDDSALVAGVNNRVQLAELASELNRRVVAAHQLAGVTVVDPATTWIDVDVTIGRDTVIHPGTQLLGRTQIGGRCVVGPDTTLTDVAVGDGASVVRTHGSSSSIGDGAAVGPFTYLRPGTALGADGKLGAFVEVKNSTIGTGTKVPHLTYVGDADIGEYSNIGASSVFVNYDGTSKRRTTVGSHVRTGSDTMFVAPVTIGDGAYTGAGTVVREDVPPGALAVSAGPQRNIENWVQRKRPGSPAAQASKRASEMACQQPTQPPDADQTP

**Q.** How did the inhibition turn out when `COc1cc(NC(=O)Nc2ccc(Cl)c(Cl)c2)c(C(=O)O)cc1OC` was run?
**A.** 0.76% (inactive)

**Q.** `Cc1ccc2c(c1Cl)NC(C(=O)O)C1CC(Sc3ccccc3[N+](=O)[O-])C(Cl)C21` (configuration not stated) was tested. Which inhibition did it give?
**A.** 4.86% (inactive)

**Q.** Which inhibition does the source give for `CN(C)S(=O)(=O)c1cccc(NC(=S)N/N=C/c2cc(Br)ccc2O)c1` here?
**A.** -0.84% (inactive)

**Q.** How did the inhibition turn out when `COc1ccc(CNC(=O)COC(=O)c2c[nH]c(=O)[nH]c2=O)cc1OC` was run?
**A.** -0.09% (inactive)

**Q.** Which inhibition does the source give for `O=C(O)c1ccc2c(c1)C(=O)/C(=C/c1ccccc1)C2=O` here?
**A.** 18.9% (inactive)

**Q.** Which inhibition does the source give for `Nc1c(C(=O)N2CCOCC2)sc(=S)n1-c1ccccc1` here?
**A.** 13.9% (active)

**Q.** With `OCCC1CN(Cc2cccn2-c2nccs2)CCN1C1CCCCC1` (configuration not stated) as the molecule, how does the inhibition read?
**A.** -4.98% (inactive)

**Q.** Which inhibition does the source give for `COc1ccccc1C(=O)NCCCN1CCCC1=O` here?
**A.** -0.52% (inactive)

**Q.** How did the inhibition turn out when `Cc1cccc(NNC(N)=S)c1C` was run?
**A.** 1.37% (inactive)

**Q.** Which inhibition does the source give for `CNC(=S)Nc1ccc(Nc2ccccc2)cc1` here?
**A.** 1.36% (inactive)

**Q.** For `CC(C)(C)NC(=S)Nc1ccc(Nc2ccccc2)cc1`, which inhibition is on record?
**A.** 13.4% (active)

**Q.** With `C=CCOc1c(CNc2ccc(C(=O)O)cc2)cccc1OCC` as the molecule, how does the inhibition read?
**A.** -3.36% (inactive)

**Q.** How did the inhibition turn out when `Cc1ccc(NC(=O)CN(C)C(=O)c2ccc(S(=O)(=O)N(C)c3ccccc3)cc2)cc1` was run?
**A.** 2.55% (inactive)

**Q.** Which inhibition does the source give for `Cc1cc(C(=O)CN2C(=O)C(=O)N(C3CCCC3)C2=O)c(C)n1-c1ccc(F)cc1` here?
**A.** 7.31% (inactive)

**Q.** How did the inhibition turn out when `Cc1ccc(NC(=O)/C(C#N)=C/c2ccc(Sc3nc(C)cc(C)n3)o2)cc1` was run?
**A.** 19.7% (active)

**Q.** With `Cc1ccc(N2C(=O)CSCC2=O)cc1` as the molecule, how does the inhibition read?
**A.** -0.48% (inactive)

**Q.** `COc1ccc(CNC(=O)CCSCc2cccc(Cl)c2)cc1` was tested. Which inhibition did it give?
**A.** 3.22% (inactive)

**Q.** How did the inhibition turn out when `O=[N+]([O-])c1c(Nc2ccccn2)cc(Cl)c2nonc12` was run?
**A.** -2.44% (inactive)

**Q.** Which inhibition does the source give for `COc1cc(/C=N/Nc2nc3ccccc3s2)cc([N+](=O)[O-])c1O` here?
**A.** 13.2% (active)

**Q.** For `COc1nccnc1NS(=O)(=O)c1ccc(NC(=S)NC(=O)/C=C/c2ccc(F)cc2)cc1`, which inhibition is on record?
**A.** 10.5% (inactive)

**Q.** Which inhibition does the source give for `Cc1nnc(SCC(=O)Nc2ccc(-c3nc4ccccc4s3)cc2)s1` here?
**A.** 6.16% (inactive)

**Q.** `COC(=O)c1ccc(S(=O)(=O)NCc2ccccn2)n1C` was tested. Which inhibition did it give?
**A.** -0.35% (inactive)

**Q.** Which inhibition does the source give for `COc1ccc(NC(=O)CNc2cccc(C#N)c2)cc1Cl` here?
**A.** 0.65% (inactive)

**Q.** `CC(=O)NNC(=O)c1cc2sccc2s1` was tested. Which inhibition did it give?
**A.** 0.49% (inactive)

**Q.** `COc1cc(OC)c(OC)cc1CN1CCC(O)CC1` was tested. Which inhibition did it give?
**A.** 0.1% (inactive)

**Q.** `Cc1ccc(NC(=O)CN2C(=O)N/C(=C/c3ccc(N4CCOCC4)cc3)C2=O)cc1` was tested. Which inhibition did it give?
**A.** -5.18% (inactive)

**Q.** For `COc1ccc(C(=O)N2CCCC(c3nc(-c4cccs4)no3)C2)cc1OC` (configuration not stated), which inhibition is on record?
**A.** 13.1% (active)
